Here are results for 9 molecules from ChEMBL document CHEMBL2218924, “A broad activity screen in support of a chemogenomic map for kinase signalling research and drug discovery” (Biochem J, 2013).

The target of experiment [1] is Tyrosine-protein kinase HCK (Homo sapiens) (UniProt P08631). Particulars: at 10 µM; call rule not given here.
Experiment [2] deals with T1, Serine/threonine-protein kinase haspin (Homo sapiens) (UniProt Q8TF76).
T1 sequence (whole entry): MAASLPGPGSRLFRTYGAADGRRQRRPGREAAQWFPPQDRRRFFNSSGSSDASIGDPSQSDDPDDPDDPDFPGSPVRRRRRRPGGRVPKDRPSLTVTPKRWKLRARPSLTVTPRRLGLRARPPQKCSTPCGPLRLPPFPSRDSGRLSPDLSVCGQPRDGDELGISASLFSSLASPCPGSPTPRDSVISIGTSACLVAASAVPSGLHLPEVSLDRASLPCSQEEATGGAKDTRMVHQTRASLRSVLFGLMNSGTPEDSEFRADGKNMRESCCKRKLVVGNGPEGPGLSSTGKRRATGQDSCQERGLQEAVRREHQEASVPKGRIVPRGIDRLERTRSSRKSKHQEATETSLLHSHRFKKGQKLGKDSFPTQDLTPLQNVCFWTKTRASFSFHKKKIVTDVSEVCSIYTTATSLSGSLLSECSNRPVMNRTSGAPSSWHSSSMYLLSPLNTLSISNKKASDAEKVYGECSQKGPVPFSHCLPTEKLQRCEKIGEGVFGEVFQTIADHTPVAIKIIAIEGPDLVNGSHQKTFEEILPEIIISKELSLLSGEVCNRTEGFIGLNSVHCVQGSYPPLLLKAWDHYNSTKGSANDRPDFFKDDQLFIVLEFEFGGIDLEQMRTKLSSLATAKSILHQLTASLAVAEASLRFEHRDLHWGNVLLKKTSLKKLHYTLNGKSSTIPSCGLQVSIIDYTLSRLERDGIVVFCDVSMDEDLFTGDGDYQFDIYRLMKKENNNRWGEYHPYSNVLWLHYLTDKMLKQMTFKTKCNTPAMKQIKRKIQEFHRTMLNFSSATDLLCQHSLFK
The following applies: at 1 µM.

Experiment [3] concerns the target T1, Serine/threonine-protein kinase haspin (Homo sapiens). The following applies: at 10 µM.
Experiment [4] addresses Tyrosine-protein kinase HCK (Homo sapiens) (UniProt P08631). The following applies: at 1 µM.
The target is the same in experiment [5]. Particulars: at 1 µM. The source holds these as a separate data set.
Experiment [6] has the same target. The following applies: at 10 µM. The source holds these as a separate data set.
The target of experiment [7] is Insulin-like growth factor 1 receptor (Homo sapiens) (UniProt P08069). The following applies: at 1 µM.
For experiment [8], the target named is T2, Protein kinase C zeta type (Homo sapiens) (UniProt Q05513).
T2 sequence (whole entry): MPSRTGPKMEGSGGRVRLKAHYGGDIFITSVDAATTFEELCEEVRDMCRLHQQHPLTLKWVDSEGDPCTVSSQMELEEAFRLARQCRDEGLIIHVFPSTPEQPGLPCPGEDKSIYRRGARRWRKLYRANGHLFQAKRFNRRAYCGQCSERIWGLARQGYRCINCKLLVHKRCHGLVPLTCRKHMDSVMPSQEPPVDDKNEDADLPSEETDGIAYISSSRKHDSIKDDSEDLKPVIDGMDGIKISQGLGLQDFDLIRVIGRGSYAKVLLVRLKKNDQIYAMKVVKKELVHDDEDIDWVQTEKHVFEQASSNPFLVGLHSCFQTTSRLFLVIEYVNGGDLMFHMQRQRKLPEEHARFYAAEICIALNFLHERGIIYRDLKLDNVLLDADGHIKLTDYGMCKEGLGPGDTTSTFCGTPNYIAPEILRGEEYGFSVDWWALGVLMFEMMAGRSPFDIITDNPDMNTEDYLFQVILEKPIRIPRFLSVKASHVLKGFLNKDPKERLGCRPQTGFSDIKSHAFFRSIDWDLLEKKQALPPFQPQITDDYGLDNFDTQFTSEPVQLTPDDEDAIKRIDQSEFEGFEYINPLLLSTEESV
The following applies: at 10 µM.

Experiment [9] has as its target T3, Serine/threonine-protein kinase D1 (Homo sapiens) (UniProt Q15139).
T3 sequence (whole entry): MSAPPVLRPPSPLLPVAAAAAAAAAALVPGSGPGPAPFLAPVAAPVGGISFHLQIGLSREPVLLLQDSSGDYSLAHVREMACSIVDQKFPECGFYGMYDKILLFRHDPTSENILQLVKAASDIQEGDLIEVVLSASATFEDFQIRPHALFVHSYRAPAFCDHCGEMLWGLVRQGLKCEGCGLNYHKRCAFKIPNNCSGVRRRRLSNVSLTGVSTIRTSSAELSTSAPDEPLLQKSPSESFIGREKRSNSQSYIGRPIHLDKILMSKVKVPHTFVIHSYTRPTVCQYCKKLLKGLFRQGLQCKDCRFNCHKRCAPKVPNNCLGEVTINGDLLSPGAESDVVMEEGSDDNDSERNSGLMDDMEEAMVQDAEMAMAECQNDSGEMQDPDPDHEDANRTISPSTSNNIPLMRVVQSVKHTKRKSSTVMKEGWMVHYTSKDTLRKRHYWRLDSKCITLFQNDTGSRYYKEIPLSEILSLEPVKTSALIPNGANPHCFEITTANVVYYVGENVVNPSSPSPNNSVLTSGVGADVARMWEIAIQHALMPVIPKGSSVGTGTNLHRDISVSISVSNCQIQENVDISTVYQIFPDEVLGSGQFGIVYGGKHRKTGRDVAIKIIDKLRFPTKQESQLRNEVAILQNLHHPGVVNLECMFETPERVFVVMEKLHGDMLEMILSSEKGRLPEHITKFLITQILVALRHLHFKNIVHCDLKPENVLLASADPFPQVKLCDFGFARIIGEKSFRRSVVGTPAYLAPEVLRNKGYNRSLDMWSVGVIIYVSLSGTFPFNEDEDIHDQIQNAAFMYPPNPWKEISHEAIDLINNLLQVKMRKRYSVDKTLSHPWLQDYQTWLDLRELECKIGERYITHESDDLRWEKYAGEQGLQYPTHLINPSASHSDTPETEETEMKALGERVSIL
Particulars: at 1 µM.

For experiment [10], the target named is T3, Serine/threonine-protein kinase D1 (Homo sapiens). Particulars: at 10 µM.
Experiment [11] concerns the target Insulin-like growth factor 1 receptor (Homo sapiens) (UniProt P08069). The following applies: at 10 µM.
Experiment [12] deals with Protein kinase C eta type (Homo sapiens) (UniProt P24723). Particulars: at 1 µM.
Experiment [13] has the same target. Particulars: at 10 µM.
The target of experiment [14] is T4, Protein kinase C iota type (Homo sapiens) (UniProt P41743).
T4 sequence (whole entry): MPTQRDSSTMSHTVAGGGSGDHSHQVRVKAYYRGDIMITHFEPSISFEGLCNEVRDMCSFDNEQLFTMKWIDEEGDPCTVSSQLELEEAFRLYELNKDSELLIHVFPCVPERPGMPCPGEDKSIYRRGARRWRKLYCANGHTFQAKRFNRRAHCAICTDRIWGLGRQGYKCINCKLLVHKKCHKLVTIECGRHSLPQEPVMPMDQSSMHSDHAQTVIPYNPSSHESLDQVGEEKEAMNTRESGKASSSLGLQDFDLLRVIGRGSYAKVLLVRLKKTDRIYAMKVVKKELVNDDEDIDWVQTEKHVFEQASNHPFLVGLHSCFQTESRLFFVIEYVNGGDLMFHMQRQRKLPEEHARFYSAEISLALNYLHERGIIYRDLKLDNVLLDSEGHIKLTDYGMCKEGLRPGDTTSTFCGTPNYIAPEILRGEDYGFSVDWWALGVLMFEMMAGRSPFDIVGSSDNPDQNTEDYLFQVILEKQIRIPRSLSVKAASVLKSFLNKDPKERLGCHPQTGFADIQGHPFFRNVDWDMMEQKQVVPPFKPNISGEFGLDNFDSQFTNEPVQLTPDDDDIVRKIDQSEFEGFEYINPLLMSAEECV
Particulars: at 1 µM.

The target of experiment [15] is T4, Protein kinase C iota type (Homo sapiens). Particulars: at 10 µM.
The target of experiment [16] is T5, Serine/threonine-protein kinase D2 (Homo sapiens) (UniProt Q9BZL6).
T5 sequence (whole entry): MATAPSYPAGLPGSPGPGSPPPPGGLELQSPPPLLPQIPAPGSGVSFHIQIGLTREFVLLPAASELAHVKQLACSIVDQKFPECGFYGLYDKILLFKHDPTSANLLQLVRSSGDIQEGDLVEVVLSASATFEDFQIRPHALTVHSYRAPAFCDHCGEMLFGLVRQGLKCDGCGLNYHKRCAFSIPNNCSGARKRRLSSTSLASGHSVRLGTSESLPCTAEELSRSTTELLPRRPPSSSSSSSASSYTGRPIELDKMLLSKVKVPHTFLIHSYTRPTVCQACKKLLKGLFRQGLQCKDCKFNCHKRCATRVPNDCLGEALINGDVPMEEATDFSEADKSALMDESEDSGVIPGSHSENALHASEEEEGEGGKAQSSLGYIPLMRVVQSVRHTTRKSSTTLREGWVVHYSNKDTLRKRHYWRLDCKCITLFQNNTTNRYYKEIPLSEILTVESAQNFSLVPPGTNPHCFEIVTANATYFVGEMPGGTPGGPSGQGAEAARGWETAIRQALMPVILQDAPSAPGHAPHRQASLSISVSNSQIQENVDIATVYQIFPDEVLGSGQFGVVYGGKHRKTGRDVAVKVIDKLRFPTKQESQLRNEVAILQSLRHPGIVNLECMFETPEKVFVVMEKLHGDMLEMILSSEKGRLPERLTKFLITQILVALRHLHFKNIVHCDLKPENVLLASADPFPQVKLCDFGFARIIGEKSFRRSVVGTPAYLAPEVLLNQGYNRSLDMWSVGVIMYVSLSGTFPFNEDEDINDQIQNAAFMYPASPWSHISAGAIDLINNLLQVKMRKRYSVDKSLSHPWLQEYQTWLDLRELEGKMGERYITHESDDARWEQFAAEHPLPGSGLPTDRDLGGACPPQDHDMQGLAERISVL
Particulars: at 1 µM.

Experiment [17] concerns the target T5, Serine/threonine-protein kinase D2 (Homo sapiens). The following applies: at 10 µM.
Experiment [18] has as its target Protein kinase C theta type (Homo sapiens) (UniProt Q04759). The following applies: at 1 µM.
For experiment [19] the target is unchanged. Particulars: at 10 µM.

Chain of Protein kinase C theta type (Homo sapiens) (Q04759 whole entry, looked up): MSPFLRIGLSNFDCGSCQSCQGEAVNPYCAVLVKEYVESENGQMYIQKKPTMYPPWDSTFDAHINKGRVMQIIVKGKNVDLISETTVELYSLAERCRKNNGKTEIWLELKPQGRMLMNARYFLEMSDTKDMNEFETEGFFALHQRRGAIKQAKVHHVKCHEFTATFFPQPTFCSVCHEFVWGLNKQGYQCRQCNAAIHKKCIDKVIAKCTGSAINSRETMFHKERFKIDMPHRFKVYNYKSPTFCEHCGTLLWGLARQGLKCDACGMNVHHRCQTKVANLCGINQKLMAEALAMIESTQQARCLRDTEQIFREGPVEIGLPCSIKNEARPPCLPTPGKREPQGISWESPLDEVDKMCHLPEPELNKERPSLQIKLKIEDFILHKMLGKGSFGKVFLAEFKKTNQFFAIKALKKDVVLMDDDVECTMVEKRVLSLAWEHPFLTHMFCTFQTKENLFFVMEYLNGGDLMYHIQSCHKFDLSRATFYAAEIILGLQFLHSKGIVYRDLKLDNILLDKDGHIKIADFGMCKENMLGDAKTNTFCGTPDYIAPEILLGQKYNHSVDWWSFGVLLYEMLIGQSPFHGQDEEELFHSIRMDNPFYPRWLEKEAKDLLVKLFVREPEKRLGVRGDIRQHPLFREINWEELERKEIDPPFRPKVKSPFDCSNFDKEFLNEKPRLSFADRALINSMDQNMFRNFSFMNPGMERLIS
Chain of Protein kinase C eta type (Homo sapiens) (P24723 whole entry): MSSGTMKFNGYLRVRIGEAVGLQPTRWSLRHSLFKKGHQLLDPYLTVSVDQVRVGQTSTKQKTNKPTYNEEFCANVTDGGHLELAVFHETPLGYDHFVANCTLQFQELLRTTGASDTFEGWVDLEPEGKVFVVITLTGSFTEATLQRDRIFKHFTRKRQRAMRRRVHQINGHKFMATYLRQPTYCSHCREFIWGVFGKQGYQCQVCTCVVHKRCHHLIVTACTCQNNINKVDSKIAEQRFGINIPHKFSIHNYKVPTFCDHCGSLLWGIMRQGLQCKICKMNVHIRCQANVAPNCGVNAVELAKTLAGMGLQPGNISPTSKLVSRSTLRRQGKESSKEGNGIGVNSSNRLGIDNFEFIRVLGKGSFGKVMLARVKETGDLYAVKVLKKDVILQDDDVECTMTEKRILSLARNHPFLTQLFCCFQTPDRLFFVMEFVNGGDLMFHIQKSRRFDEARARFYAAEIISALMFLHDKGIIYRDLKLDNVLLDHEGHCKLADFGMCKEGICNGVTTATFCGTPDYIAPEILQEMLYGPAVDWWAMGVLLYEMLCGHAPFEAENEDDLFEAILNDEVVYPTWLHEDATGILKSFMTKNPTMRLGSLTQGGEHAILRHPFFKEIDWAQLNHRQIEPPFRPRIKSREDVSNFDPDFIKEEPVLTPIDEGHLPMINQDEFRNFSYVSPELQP
Chain of Insulin-like growth factor 1 receptor (Homo sapiens) (P08069 31-736 limits assumed): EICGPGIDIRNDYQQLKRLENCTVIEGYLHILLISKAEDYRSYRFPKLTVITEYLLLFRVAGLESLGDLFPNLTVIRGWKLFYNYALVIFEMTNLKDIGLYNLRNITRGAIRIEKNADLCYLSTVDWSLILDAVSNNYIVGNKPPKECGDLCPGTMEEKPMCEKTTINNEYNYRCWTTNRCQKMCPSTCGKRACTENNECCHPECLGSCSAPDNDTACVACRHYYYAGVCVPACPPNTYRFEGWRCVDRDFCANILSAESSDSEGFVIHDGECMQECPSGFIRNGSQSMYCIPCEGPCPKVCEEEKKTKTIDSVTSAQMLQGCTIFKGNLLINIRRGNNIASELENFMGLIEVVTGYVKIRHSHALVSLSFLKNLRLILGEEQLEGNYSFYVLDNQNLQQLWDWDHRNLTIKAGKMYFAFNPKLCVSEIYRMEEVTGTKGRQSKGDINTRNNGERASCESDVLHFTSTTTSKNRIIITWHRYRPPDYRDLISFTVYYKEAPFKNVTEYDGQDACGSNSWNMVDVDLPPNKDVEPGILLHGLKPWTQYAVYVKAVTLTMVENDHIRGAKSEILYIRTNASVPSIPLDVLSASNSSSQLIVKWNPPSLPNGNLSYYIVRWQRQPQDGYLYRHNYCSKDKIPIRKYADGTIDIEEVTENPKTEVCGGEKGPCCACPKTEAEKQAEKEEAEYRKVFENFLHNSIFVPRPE
Chain of Insulin-like growth factor 1 receptor (Homo sapiens) (P08069 741-1367 limits assumed): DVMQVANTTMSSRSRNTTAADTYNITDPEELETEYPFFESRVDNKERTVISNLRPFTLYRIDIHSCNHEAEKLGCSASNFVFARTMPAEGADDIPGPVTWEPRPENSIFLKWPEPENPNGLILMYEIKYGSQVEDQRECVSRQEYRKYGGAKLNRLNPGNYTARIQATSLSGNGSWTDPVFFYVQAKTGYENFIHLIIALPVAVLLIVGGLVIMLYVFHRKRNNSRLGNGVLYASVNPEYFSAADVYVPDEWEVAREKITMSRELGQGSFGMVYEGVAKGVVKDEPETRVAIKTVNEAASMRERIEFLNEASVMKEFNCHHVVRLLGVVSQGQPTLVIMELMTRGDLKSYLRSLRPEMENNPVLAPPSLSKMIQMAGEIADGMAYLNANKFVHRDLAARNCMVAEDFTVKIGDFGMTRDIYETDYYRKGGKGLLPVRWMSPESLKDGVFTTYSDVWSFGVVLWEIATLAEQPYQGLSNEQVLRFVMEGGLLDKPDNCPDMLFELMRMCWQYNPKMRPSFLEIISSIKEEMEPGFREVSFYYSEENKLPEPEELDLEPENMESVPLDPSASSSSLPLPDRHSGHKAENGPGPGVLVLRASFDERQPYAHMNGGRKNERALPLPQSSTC
Chain of Tyrosine-protein kinase HCK (Homo sapiens) (P08631 2-526 limits assumed): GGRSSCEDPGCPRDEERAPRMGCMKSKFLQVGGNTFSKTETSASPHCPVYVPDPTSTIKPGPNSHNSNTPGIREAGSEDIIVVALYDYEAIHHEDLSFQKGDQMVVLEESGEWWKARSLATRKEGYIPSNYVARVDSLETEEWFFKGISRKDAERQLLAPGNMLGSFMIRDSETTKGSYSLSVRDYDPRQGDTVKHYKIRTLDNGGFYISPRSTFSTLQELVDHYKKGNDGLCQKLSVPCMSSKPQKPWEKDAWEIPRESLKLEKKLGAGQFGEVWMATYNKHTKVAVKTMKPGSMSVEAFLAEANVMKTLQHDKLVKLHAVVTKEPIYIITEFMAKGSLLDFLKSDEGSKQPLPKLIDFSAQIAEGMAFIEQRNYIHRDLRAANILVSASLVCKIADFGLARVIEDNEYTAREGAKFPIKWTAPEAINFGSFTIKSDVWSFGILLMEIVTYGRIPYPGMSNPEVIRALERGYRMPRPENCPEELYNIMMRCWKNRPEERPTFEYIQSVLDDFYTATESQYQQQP

With `O=C(Nc1nc2ccccc2n1CCN1CCOCC1)c1cccc([N+](=O)[O-])c1`, the residual activity – broadly, the signal under treatment as a percentage of the control signal – in [1] turned out to be 77%.

Take `NCCNc1ncc(C(N)=O)c(Nc2cccc(C(F)(F)F)c2)n1`: the residual activity in experiment [2] was 44%; in experiment [3], 7%; in experiment [4], 78%; in [1], 22%; in [5] it was 64%; in [6] it was 14%. Besides, the residual activity stood at 127% in [7], 112% in [8], 35% in [9] and 8% in [10].

Regarding `O=C(c1ccccc1)c1ccc(N2CCOCC2)cc1O`, the residual activity in experiment [2] is 98%; in experiment [3], 77%; in [4], 83%; in [1], 75%; in [6], 93%; in [7], 76%. The residual activity in [11] was 81%; in experiment [12] it was 116%; in [13], 83%; in [14], 78% (inactive); in experiment [15], 73%; in experiment [9] it was 95%. Besides, the residual activity in [16] is 96%; in [17], 100%.

As to `O=C1Cc2c([nH]c3ccc([N+](=O)[O-])cc23)-c2ccccc2N1`, the residual activity in experiment [4] is 41%; in experiment [1] it was 28%; in experiment [5] it was 81%; in experiment [6] it was 81%; in experiment [11], 123%.

`COc1ccc(-c2cnc3c(-c4ccsc4)cnn3c2)cc1`: the residual activity in experiment [2] came to 95%; in experiment [3], 83%; in [4], 59%; in experiment [1], 76%; in [7], 134%; in [13], 76%. In addition, the residual activity in [14] was 81% (inactive); in experiment [15], 77%; in experiment [9] it was 84%; in [10], 97%.

Consider `O=S(=O)(NCCNC/C=C/c1ccc(Br)cc1)c1cccc2cnccc12`, for which the residual activity in [2] came out at 7%; in experiment [3], 0%; in experiment [1] it was 72%; in [8], 78%; in [12] it was 66%; in experiment [13] it was 15%. Moreover, the residual activity in experiment [18] was 61%; in experiment [19], 17%; in experiment [10], 20%.

Take `NC(=O)c1cccc(-c2cc(Nc3ccc(OC(F)(F)F)cc3)ncn2)c1`: the residual activity in experiment [2] is 84%; in [3], 65%; in experiment [13], 91%; in [14] it was 92% (inactive); in [15], 69%; in experiment [17], 91%.

`Nc1nc(Nc2ccc(S(N)(=O)=O)cc2)nn1C(=O)c1c(F)cccc1F`: the residual activity is 71% in [4]; 25% in experiment [1]; 75% in experiment [5]; 21% in [6]; 105% in experiment [11]; 64% in experiment [13]. Further, the residual activity in experiment [18] is 30%; in experiment [19] it was 20%; in [14], 109% (inactive); in experiment [15] it was 100%; in experiment [9] it was 75%; in experiment [10], 19%. In addition, the figures for the residual activity in [16] and in experiment [17] were 113% and 78%, respectively.

As to `O=C1Cc2c([nH]c3ccc(Br)cc23)-c2ccccc2N1`, the residual activity in experiment [2] amounted to 60%; in [3], 44%; in experiment [1], 28%; in experiment [11], 141%; in experiment [8], 92%; in [12], 72%. Also, the residual activity in experiment [13] was 94%; in experiment [18], 49%; in experiment [19], 31%; in experiment [9], 99%; in experiment [10], 80%.
